Results as given in PubChem BioAssay (NCI).
This is part of a sample that, as a whole, favours compounds with a hit. Of some 79,000 tested, about 15% had one in any assay. Activity calls are given as the source filed them. No stated cut-off is given here; in the data, active means growth inhibition above about 70%; inactive means the rest.

How the values were obtained:
[1] = NCI Yeast Anticancer Drug Screen. Data for the rad50 strain (AID 155);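 further: 0% = growth of vehicle-only cultures of the same strain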; conditions: S. cerevisiae rad50 strain growth inhibition; at 50.0 µM; active compounds read high
Method in brief: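 Cells are treated with compound, grown, and their growth is then scored against vehicle-only cultures of the same repair-deficient yeast strain.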

[2] = NCI Yeast Anticancer Drug Screen. Data for the mec2-1 strain (AID 157); conditions: S. cerevisiae mec2-1 strain, at 50.0 µM, active compounds read high
Method in brief: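 Readout is yeast growth inhibition, normalised to vehicle-treated controls, in the mec2-1 strain exposed to compound.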

[3] = NCI Yeast Anticancer Drug Screen. Data for the sgs1 mgt1 strain (AID 161);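 further: 0% = growth of cultures given vehicle only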; conditions: S. cerevisiae sgs1 mgt1 strain, at 50.0 µM, active compounds read high
Method in brief: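 Compounds are added to genetically altered yeast, and growth is compared with cultures given vehicle alone to give percent inhibition.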

[4] = NCI Yeast Anticancer Drug Screen. Data for the cln2 rad14 strain (AID 165);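 further: 0% = growth equal to vehicle treated cultures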; conditions: S. cerevisiae cln2 rad14 strain, at 50.0 µM, active compounds read high
Method in brief: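 Relative to vehicle controls, growth inhibition of compound-treated cln2 rad14 yeast was recorded.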

[5] = NCI Yeast Anticancer Drug Screen. Data for the bub3 strain (AID 167); conditions: S. cerevisiae bub3 mutant strain, at 50.0 µM, active compounds read high
Method in brief: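 Part of a panel of yeast mutants defective in DNA damage repair or cell cycle regulation. Each strain is grown with compound, and inhibition is calculated relative to solvent-treated cultures.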

[6] = NCI Yeast Anticancer Drug Screen. Data for the mlh1 rad18 strain (AID 175); conditions: S. cerevisiae mlh1 rad18 strain growth inhibition; at 50.0 µM; active compounds read high
Method in brief: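 Test agents were incubated with a yeast strain of defined genotype (DNA damage repair defect). Inhibition of growth was derived by comparison with vehicle-exposed cultures.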

Measured: growth inhibition

[Cl][Pd][Cl].[NH-]c1ccc(/C=C2\C=Cc3ccccc32)cc1.[NH-]c1ccc(/C=C2\C=Cc3ccccc32)cc1
inactive: [2] 32.8% | [4] 47.4%
active: [1] 89.5% | [3] 83.7% | [5] 75.5% | [6] 79.3%

CC(=O)Oc1cc2c(cc1C(NC(N)=O)c1ccc3c(c1)OCO3)OCO2 (stereo unspecified)
inactive: [1] 1.95% | [2] 2.7% | [3] 1.55% | [4] -11.2% | [5] 16.4% | [6] 12.4%

O=C(O)C(=C\c1ccccc1)/C(=C\c1ccccc1)C(=O)OCc1ccccc1
inactive: [1] 16.9% | [2] 5.3% | [3] 19.9% | [4] -0.4% | [5] 47.5% | [6] 8.4%

O=C(NC1(C(=O)O)CCCC1)C(F)(F)F
inactive: [1] -13.8% | [2] 14.7% | [3] -14.2% | [4] -25.3% | [5] 2.45% | [6] -8.25%

O=C(C(c1ccccc1)c1ccccc1)N(CCO)c1ccccc1
inactive: [1] -12% | [2] -28.6% | [3] -4.2% | [4] -9.5% | [5] -4.6% | [6] -0.65%

CC(C)(C)c1[nH]ncc1CCC(=O)Nc1ccc(Cl)cc1Cl
inactive: [1] -0.6% | [2] -1.95% | [3] -5.85% | [4] 1.1% | [5] -16.1% | [6] 4.05%

Cc1ncc2c(=O)c3c(oc2n1)c1ccccc1n3Cc1ccccc1
inactive: [1] 8.75% | [2] 9.15% | [3] 15.2% | [4] 3.1% | [5] 11.7% | [6] -4.1%

CCc1c2cc(OC)c(OC)cc2cc2c3cc(OC)c(OC)cc3cc[n+]12 (tested in a mixture with another compound)
inactive: [1] -23.1% | [2] -22.4% | [3] -20.1% | [4] -20.9% | [5] -42% | [6] -11.7%

CCNC1C2(CCCCC2)NC(=O)C12CCCCC2 (stereo unspecified)
inactive: [1] -43.4% | [2] -10.9% | [3] -1.1% | [4] 12.1% | [5] -7.05% | [6] 2.65%

CCc1cc2c(c3c1CCCC3=O)CC1(Cc3ccc(C(=O)OC)cc3C1)C2 (stereo unspecified)
inactive: [1] -8.05% | [2] -28.9% | [3] -7.6% | [4] -20.6% | [5] -8.95% | [6] -39.7%

N#C/C(=C/NC(=S)Nc1ccccc1)C(N)=O
inactive: [1] -31.6% | [2] -30.8% | [3] -26.8% | [4] -20% | [5] -15.7% | [6] -16.5%

Cc1cc(Br)ccc1N
inactive: [1] -3.15% | [2] 1.95% | [3] -9.5% | [4] -36.5% | [5] 19.1% | [6] 9.25%

CCCCCCCCC(=O)c1c(OC)oc(/C=N/NC(N)=S)cc1=O
inactive: [4] 9.55%
active: [1] 83.5% | [2] 77.1% | [3] 79% | [5] 86.2% | [6] 71.8%

Cc1ccnc(NS(=O)(=O)c2ccc(N=Cc3ccccc3O)cc2)n1
inactive: [1] -28.4% | [2] -20.1% | [3] -13.9% | [4] -40.4% | [5] -36.2% | [6] -0.5%

CCC1=C(CC2NCCc3ccccc32)CC2c3cc(OC)c(OC)cc3CCN2C1 (stereo unspecified)
inactive: [1] -9.9% | [2] -12.1% | [3] -14.7% | [4] 3.9% | [5] -28% | [6] -11.1%

COc1cc(C(C)c2cc3c(cc2O)OCO3)cc(OC)c1OC (stereo unspecified)
inactive: [1] -31.2% | [2] -26.1% | [3] -15.6% | [4] 8.5% | [5] 26.8% | [6] -16.4%

CN(C)c1ccccc1CCCCCBr
inactive: [1] 8.35% | [2] 5.5% | [3] 5.5% | [4] -37.1% | [5] -6.7% | [6] 3.75%

Nc1c2c(cc3c1C(=O)c1ccccc1C3=O)OCO2
inactive: [1] 47.8% | [2] 20% | [3] 29.4% | [4] 16.2% | [5] 22% | [6] 39%

Fc1c(F)c(F)c(CSc2nc3ccccc3[nH]2)c(F)c1F
inactive: [1] -42% | [2] -20.1% | [3] -26.7% | [4] -7.35% | [5] 0.35% | [6] -16.7%

N#CCCC1(CCC#N)CCCCCCCCC(CCC#N)(CCC#N)C(=O)C1=O
inactive: [1] -8.7% | [2] -7.2% | [3] -5.15% | [4] 6.65% | [5] 2.4% | [6] 14.7%

NC(Cc1ccc(F)cc1)(C(=O)O)c1ccccc1 (stereo unspecified)
inactive: [1] 5.2% | [2] 28.5% | [3] 8.55% | [4] -23.4% | [5] 5.85% | [6] 28.8%

O=C(O)COc1ccc(F)c(F)c1F
inactive: [1] -16.1% | [2] 4.5% | [3] 21.1% | [4] -9.6% | [5] -2.75% | [6] -20.1%

CN(C)NC(=O)CC#N
inactive: [1] -18.4% | [2] -1.55% | [3] -4.45% | [4] -4.3% | [5] -6% | [6] 2.75%

CCOc1ccccc1C=C1c2ccccc2C(=O)c2ccccc21
inactive: [1] 10.3% | [2] -7.6% | [3] -3.6% | [4] -21.6% | [5] 18.1% | [6] 6.25%

COC(=O)C1CC(=O)N(CCCl)C1 (stereo unspecified)
inactive: [1] -5.65% | [2] 5.6% | [3] -23.9% | [4] -18.1% | [5] 11.7% | [6] -10.8%

CCOC(=O)/C=C/SCCCN
inactive: [1] 3.95% | [2] -1.4% | [3] 3.3% | [4] -22.3% | [5] -4.75% | [6] 6.4%

COC(=O)NC(Nc1ccc(C)cc1)(C(F)(F)F)C(F)(F)F
inactive: [1] 11.9% | [2] -8.9% | [3] -39.6% | [4] 5.9% | [5] -2.65% | [6] -4.7%

NNC(=O)c1ccccc1F
inactive: [1] -19.6% | [2] -19.4% | [3] -16.3% | [4] -4.7% | [5] -10.2% | [6] -19.2%

Cc1[nH]c(=O)n2c(C)nnc2c1C(=O)Nc1cc(Cl)cc(Cl)c1
inactive: [1] 15.2% | [2] -0.45% | [3] 39% | [4] 18.4% | [5] 7.5% | [6] 31.2%

CC(=O)CCc1ccc(Cl)cc1
inactive: [1] -21.6% | [2] -3.55% | [3] -1% | [4] 3.1% | [5] 5.4% | [6] -4.4%

CCOc1ccc2cc3c(nc2n1)[nH]c1ccccc13
inactive: [1] -27.4% | [2] 4.15% | [3] -0.3% | [4] -16.1% | [5] 8.25% | [6] 11.1%

NC(=O)Nc1ccc(Cc2ccc(NC(N)=O)cc2)cc1
inactive: [1] -15.4% | [2] -26.8% | [3] 10.7% | [4] 10.8% | [5] 12.9% | [6] 12.3%

NS(=O)(=O)c1ccc(NCc2cnc3ccccc3c2)cc1
inactive: [1] -4.65% | [2] -22.3% | [3] 12% | [4] -5.25% | [5] 4.1% | [6] 27.4%

C[n+]1ccccc1/C=C/c1cccc([N+](=O)[O-])c1
inactive: [1] -17.6% | [2] -2.7% | [3] -1.3% | [4] -28.8% | [5] 7.8% | [6] 1.9%

O=c1[nH]c2cc([N+](=O)[O-])ccc2nc1/C(=N/Nc1ccccc1)C(O)c1ccc(Cl)cc1Cl (stereo unspecified)
inactive: [1] 41% | [2] 3.6% | [3] -11.6% | [4] -20.2% | [5] -7.3% | [6] 34.7%

CCOC(=O)NC(Nc1ncccn1)(C(=O)OCC)C(F)(F)F (stereo unspecified)
inactive: [1] -28.9% | [2] -29.4% | [3] -77.3% | [4] -15.6% | [5] -39.8% | [6] -34.9%

Nc1nc(N)c(N=Nc2ccc(S(=O)(=O)NC(=O)c3ccccc3)cc2)c(=O)[nH]1
inactive: [1] -8.4% | [2] -4.3% | [3] -6.9% | [4] -9.35% | [5] -2.55% | [6] -8.9%

CC1CC(C)(C)NC(C2CCC=CO2)O1 (stereo unspecified)
inactive: [1] 5.2% | [2] -3.9% | [3] -7% | [4] -20.6% | [5] -18.6% | [6] 5.9%

C1=C(c2ccccc2)Cc2ccccc21
inactive: [1] 13.4% | [2] 24.4% | [3] 19.9% | [4] -14.8% | [5] 15.4% | [6] 23.9%

N#C/C(=C\c1ccccc1Cl)C(N)=S
inactive: [1] 10.6% | [2] 11.2% | [3] 1.15% | [4] 8% | [5] -27.4% | [6] 6.05%

CN(C)CC(CN(C)C)C(=O)C(C)(C)C
inactive: [1] 9.45% | [2] -1.95% | [3] 22.7% | [4] -7.7% | [5] 7.8% | [6] 13.8%
